In PubChem BioAssay (NCATS):
Values joined by “and” are separate entries in the source; they are usually repeats but may differ in a detail not shown here. Equal entries are not always repeated. Records with an inconclusive call do not appear. Values without a mark were called inactive. Active and inactive are the calls of the source. The call rests on the fitted dose curve; in most records, active means well fitted activation curve with a large enough effect; inconclusive means small, poorly fitted or top-dose-only effect; inactive means no such curve, though single readings can be large or run the other way.

Target: Cellular tumor antigen p53 (Homo sapiens) (UniProt P04637)
Assay: Primary qHTS for small molecule compounds that upregulate eGFP-tagged delta133p53alpha (in N-terminal) cells. (AID 2060322); further: nearly all actives have a fitted effect of over 75% in size;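 on activation: cells pre-induced with doxycycline then dosed without doxycycline; series mostly up to about 56 µM; 0% = DMSO vehicle and 100% = reference activator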
Settings: NCI-H358 eGFP-delta133p53alpha fluorescence, 24 h; activation: hits give high values
Source text: Assay Development and Screening Technology
National Center for Advancing Translational Sciences (NCATS),
National Institute of Health (NIH), Rockville, Maryland
Cellular senescence (CS) is one of the hallmarks of aging and age-related diseases. Senescent cells are characterized by an irreversible growth arrest, an increase in senescence-associated beta-galactosidase (SA-beta-gal) activity and p16INK4a expression, an activation of the DNA damage response pathways, and the emergence of a senescence-associated secretory phenotype (SASP).
Delta133p53alpha, a human/primate-specific p53 protein isoform, delays or inhibits the induction of CS and SASP in various types of human cells, including progeria-derived fibroblasts, primary normal astrocytes, and CD8+ T lymphocytes. Induction of delta133p53alpha with small molecule compounds may provide therapeutic opportunities for inhibition of senescence/SASP-associated pathologies in progeria syndromes, astrocyte-mediated neuroprotection in neurodegenerative diseases, and possibly prevention and treatment of a wider range of senescence- and aging-associated diseases.
Here we report the development and validation of a cell-based quantitative high throughput screening (qHTS) assay in 1,536-well format. This qHTS assay uses the NCI-H358 cell line with doxycycline-inducible expression of enhanced green fluorescent protein (eGFP)-tagged delta133p53alpha, which allows efficient and highly quantitative measurement of the protein levels.
PROTOCOL TABLE (as described by Inglese J, Shamu CE and Guy RK. 2007)
SEQUENCE No. (e.g., 1, 2, 3, etc.); […] (e.g., Cells, Incubation, Reagent, etc.); VALUE; DESCRIPTION.
1; Cells; 4uL; 800 doxycycline treated cells / well in doxycycline-free media, 1536-well black, clear-bottom low base Aurora microplates.
2; Compounds; 23 nL; Kalypsis pin tool (Wako) equipped with 1536-well pin heads, 5-azacytidine positive control.
3; Incubation; 24 hr; 37C, 5% CO2; 95% relative humidity.
4; Aspiration; 1x; BioTek EL406 washer dispenser (Agilent).
5; Fixing; 3.5% paraformaldehyde, BioTek EL406 washer dispenser (Agilent).
6; Washing; 1x PBS; BioTek EL406 washer dispenser (Agilent).
7; Nuclei staining; 1:1000 dilution of Hoechst 33342 (Thermofisher), BioTek EL406 washer dispenser (Agilent).
8; Incubation; 20 min; in the dark at room temperature.
9; Washing; 2x, 1x PBS (ThermoFisher), BioTek EL406 washer dispenser (Agilent).
10; Reagent; 10 uL; 1x PBS per well, sealed with clear adhesive tape.
NOTES (numbers refer to sequence numbers above).
1. NCI-H358 cells expressing eGFP-tagged delta133p53alpha were grown in T75 culture flasks and treated with doxycycline for 24h, at 10 ng/ml for eGFP-D133p53a cells (N-terminal cell) and 100 ng/ml for D133p53a-eGFP cells (C-terminal cells). Cells were trypsinized, counted using a Counted 3 Automated Cell Counter (Thermo Fisher), and diluted to a concentration of 200,000 cells/ml. A Multidrop Combi Reagent Dispenser (ThermoFisher) was used to dispense 800 cells/well in […] of doxycycline-free media, into 1536-well black/clear bottom low base plates (AuroraMicroplates).
2. After plating cells, 23 nl of compound library, DMSO vehicle control or positive control (5-azacytidine) were transferred by Pin Tool (Wako). The plate map layout was the same for each plate: (column 1) non-doxycycline treated cells + DMSO vehicle control; (column 2) doxycycline treated cells + DMSO vehicle control baseline; (column 3) doxycycline treated cells + positive control 57.5 uM final concentration 5-azacytidine; (column 4) doxycycline treated cells + serial dilution of 5-azacytidine, 16-point 1:2 titration spanning 1.8 nM to […] final concentration; (columns 5-48) doxycycline treated cells + titration of library compounds.
3. Cells were incubated at 37 °C, 5 % CO2, 95% RH with breathable metal lid for 24h.
4-10. […] After two washes, 10 ul of 1X PBS (Thermo Fisher) was dispensed to each well. Clear adhesive plate seals (VWR) were applied and plates stored at 4 °C.
11. […]
Potency means the concentration at half of the fitted maximal effect.

Chain of Cellular tumor antigen p53 (Homo sapiens) (P04637 whole entry, looked up): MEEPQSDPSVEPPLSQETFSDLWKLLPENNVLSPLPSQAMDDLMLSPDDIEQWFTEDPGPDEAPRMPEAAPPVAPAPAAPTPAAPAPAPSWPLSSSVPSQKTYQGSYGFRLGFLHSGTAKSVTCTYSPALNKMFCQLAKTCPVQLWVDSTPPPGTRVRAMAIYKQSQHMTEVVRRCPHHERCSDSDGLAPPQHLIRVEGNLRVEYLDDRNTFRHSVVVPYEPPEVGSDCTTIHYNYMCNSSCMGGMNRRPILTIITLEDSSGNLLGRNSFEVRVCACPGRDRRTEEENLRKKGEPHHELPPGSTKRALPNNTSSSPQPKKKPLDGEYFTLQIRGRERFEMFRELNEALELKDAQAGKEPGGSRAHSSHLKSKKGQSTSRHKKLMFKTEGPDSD

Compared with CC1OC(OCC2OC(OC3CCC4(C)C(CCC5(C)C4CC=C4C6CC(C)(C)CCC6(C(=O)OC6OC(CO)C(O)C(O)C6O)CCC45C)C3(C)CO)C(O)C(O)C2O)C(O)C(O)C1O (stereo not given), C[C@@H]1CC[C@]2(C(=O)O[C@@H]3O[C@H](CO[C@@H]4O[C@H](CO)[C@@H](O[C@@H]5O[C@@H](C)[C@H](O)[C@@H](O)[C@H]5O)[C@H](O)[C@H]4O)[C@@H](O)[C@H](O)[C@H]3O)CC[C@]3(C)C(=CCC4[C@@]5(C)C[C@@H](O)[C@H](O)[C@@](C)(CO)C5CC[C@]43C)C2[C@H]1C (stereo not given in full) is lower in activation: -9.92% for the first, -19.6% for the second.

CC1CCC2C(=CCC(O)C2(C)C)C1(C)Cc1c(O)cc(CO)c(C=O)c1O (stereo not given) and CC1(C)CCCC2(C)C3=C(C(=O)OC3O)C(O)CC12 (stereo not given) are the same in activation: 9.92% for the first, 9.92% for the second.

Compared with N[C@@H](CC(=O)N1CCn2c(nnc2C(F)(F)F)C1)Cc1[nH]nc2c(F)c(F)ccc12, COc1ccccc1[C@@H]1C2=C(CC(C)(C)CC2=O)Nc2n[nH]c(C(F)(F)F)c21 is higher in activation: -3.82% for the first, 9.67% for the second.

Compared with O=C(O[C@H]1[C@@H]2C[C@@H]3OC[C@](O)([C@@H]1Cl)[C@H]2C(O[C@@H]1O[C@H](CO)[C@@H](O)[C@H](O)[C@H]1O)O3)c1ccc(O)c(O)c1 (stereo not given in full), OC[C@@]1(O)CO[C@@H](OC[C@H]2O[C@@H](OCc3ccccc3)[C@H](O)[C@@H](O)[C@@H]2O)[C@@H]1O is higher in activation: -22.1% for the first, -13.7% for the second.

First: CC[C@@H](C)Nc1cc(C(=O)NC2CC3CC[C@@H](C2)N3c2ccc(C(=O)C3CC3)cn2)c(C)cc1C(N)=O (stereo not given in full)
Second: CCOC(=O)N1CCC(N2CCC[C@@H](NC(=O)c3ccccc3C)C2)CC1
The activation of the first is higher: 20.5% for the first, -2.86% for the second.

Going from O=C(/C=C/c1ccc(O)cc1)c1ccc(O)cc1O to CSc1ccc(/C=C2/C(C)=C(CC(=O)O)c3cc(F)ccc32)cc1, the activation rises from -26.4% to -8.47%.

Going from CC[C@H](C)[C@H](N)C(=O)O to CC(O)/C=C/C1C(C)C(O[C@@H]2O[C@H](CO)[C@@H](O)[C@H](O)[C@H]2O)C(O)CC1(C)C (stereo not given in full), the activation rises from -22% to 12.2%.

First: Nc1ccc(S(=O)(=O)NC(=O)c2ccccc2)cc1
Second: O=C(NCc1ccc(S(=O)(=O)c2cc(F)cc(F)c2)cc1)c1ccc2nccn2c1
The activation of the first is lower: 5.08% for the first, 17.2% for the second.

Going from Cc1ccc2c(c1)C(N1CCN(C)CC1)=Nc1cccnc1N2 to c1cnc2c(c1)ccc1cccnc12, the activation falls from 13.7% to -78.4%.

First: O=C(C1OC1/C=C/c1ccc2c(c1)OCO2)N1CCCCC1 (stereo not given)
Second: C=CCC1=C[C@]2(OC)[C@H](C)[C@@H](c3ccc4c(c3)OCO4)O[C@]2(OC)CC1=O
The activation of the first is lower: -6.11% for the first, 1.53% for the second.

Going from COc1c2c(c(C)c3c1C(=O)OC3)O[C@@]1(C)CCC3(C(C)(C)O)OC(=O)CC[C@]3(C)[C@H]1C2 (stereo not given in full) to CC1=C2C[C@@]3(C)[C@@H](CCC[C@@H]3C)C[C@@]2(O)OC1=O, the activation falls from 4.58% to -4.46%.

Going from C=C1CCC2C(C)(C)CC(=O)CC2(C)C1CCC(C)CCO (stereo not given) to CC1=CC[C@@]2(C)CC[C@@](O)(C(C)C)[C@@H]2[C@@H](O)C1, the activation rises from 6.25% to 11.5%.

First: C1CCc2nnnn2CC1
Second: CCc1cnc(N2CCC(c3nc(COc4ccc(-n5cnnn5)cc4)cs3)CC2)nc1
The activation of the first is lower: -8.09% for the first, 2.86% for the second.

First: N#CC1(c2cccc(C(=O)Nc3cc(Oc4ccc5nc(NC(=O)C6CC6)sc5n4)ccc3F)c2Cl)CC1
Second: COc1ncc(-c2ccc3c(Nc4cc(Oc5cc(F)cc(F)c5)cc(C(=O)O)c4)c(S(=O)(=O)NC4CC4)cnc3c2)c(OC)n1
The activation of the first is higher: 23.6% for the first, -3.34% for the second.

Compared with CCCc1c(-c2ccc(O)cc2)nn(-c2ccc(O)cc2)c1-c1ccc(O)cc1, CCCCCCCCc1ccc(CCC(N)(CO)CO)cc1 is higher in activation: -36.4% for the first, 2.16% for the second.

Work on Brc1c(Br)c(Br)c2[nH]cnc2c1Br yielded an activation of -55.8%.

O=C(O)CP(=O)(O)O was tested, and the activation was -13% and 17.7%.
Clc1ccc(Nc2nnc(Cc3ccncc3)c3ccccc23)cc1 was tested, and the activation was -10.3% and 9.21% and -17%.
For CN(C)CCCOc1nn(Cc2ccccc2)c2ccccc12, the activation was 8.47% and -14.3%.
For CN(C)CCCN1c2ccccc2CCc2ccccc21, the activation was -0.565% and -9%.
For CC(C)(N)C(=O)N[C@H](COCc1ccccc1)C(=O)N1CCC2(CC1)CN(S(C)(=O)=O)c1ccccc12, the activation was 18.6% and 11%.

For CNC(=O)c1nn(C)c2c1C(C)(C)Cc1cnc(Nc3ccc(N4CCN(C)CC4)cc3)nc1-2, the Potency was 38.5 µM (active) and 9.53 µM (active).
For C=C1C(=O)O[C@@H]2/C=C(/C)CC3C=C(C[C@H](OC(=O)/C(C)=C\C)[C@@H]12)C(=O)O3 (stereo not given in full), the Potency was 11.7 µM (active).
With CC(C)C(CO)Nc1nc(Nc2cc(N)cc(Cl)c2)c2ncn(C(C)C)c2n1 (stereo not given) the Potency was 30.1 µM (active).
For CCN1CCC(n2cc(CNc3cc(Cl)c4ncc(C#N)c(Nc5ccc(F)c(Cl)c5)c4c3)nn2)CC1, the Potency was 16.9 µM (active).
